# Where “and” joins values, the source holds several entries; their conditions need not be identical. Equal entries are not always repeated. Compounds without any hit were thinned out: in the full panel of roughly 83,000, 20% have a hit.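 Cell lines were cultured in 96-well plates, exposed to a single compound concentration, and assessed for percent growth 48 hours later.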 Values without a mark were called inactive. Calls of active or inactive are those of the source. How the source made its calls: active means growth percent below 10; inactive means the rest.
# Test system: SK-OV-3 ovarian
# Test: NCI-60 one-dose screen, 48 h (100 = growth as untreated, 0 = no growth, -100 = all killed)
# Conditions: 10 µM unless noted
row,Compound,growth
1,O=[N+]([O-])c1ccc2c(N=Nc3ccc4ccccc4c3O)c(O)cc(S(=O)(=O)O)c2c1,90%
2,O=C(Nc1cccc(Br)c1)Oc1ccc(Cl)c2cccnc12,95.6% [100 µM]
3,Oc1c(Cl)cc(Cl)c2cccnc12,86.5% and 65.8%
4,COC(=O)[C@@]12OC[C@]34[C@H]([C@@H](O)[C@@H]1O)[C@@]1(C)[C@H](O)C(=O)C=C(C)[C@@H]1C[C@H]3OC(=O)C(OC(C)=O)[C@@H]24 (stereo partly drawn),-9.46% (active)
5,CNC(=O)N/N=C/c1ccc([N+](=O)[O-])o1,109%
6,O=C1C2=C(Nc3cc([N+](=O)[O-])ccc3N2)OC1c1c2ccccc2cc2ccccc12 (stereo not drawn),104%
7,COc1cc(/C=C(/C)C[N+](=O)[O-])ccc1O,103%
8,O=C(O)c1ccc2c3c(ncnc13)-c1ccccc1C2=O,98%
9,COc1ccc(-c2cscc2N)cc1,80.2% [100 µM]
10,Cc1ccc2nc(C[n+]3ccc4ccccc4c3)ccc2c1,70%
11,C=C(Cl)C(=NC(C)(C)C)Nc1ccccc1C,105%
12,O=C1OCc2cccc3cccc1c23,112%
13,NC(N)=N/N=C/c1ccc([N+](=O)[O-])o1,116%
14,N#CSCc1c(Cl)cccc1Cl,96.6%
15,CC(=O)ON=C1C=CC(=C(C#N)c2ccccc2)C=C1,55.7%
16,CCCCCCCCCCCCCCCCCCOP(=O)([O-])OC1CC[N+](C)(C)CC1,35.9% and 48.2%
17,C[n+]1c(/C=C/c2ccc([N+](=O)[O-])cc2)ccc2ccccc21,109%
18,c1ccc2c(c1)Nc1cc3ccccc3cc1N2,63.6%
19,CCOC(=O)/C(=C\c1ccc(-c2ccccc2)cc1)C(C)=O,116%
20,O=C1c2ccccc2C(=O)c2sc(Nc3ccc(Cl)cc3)nc21,100%
21,COc1ccc2nc3cc(Cl)ccc3c(NCCNc3c4ccc(Cl)cc4nc4ccc(OC)cc34)c2c1,-95.6% (active)
22,CCOC(=O)/C=C/c1ccc([N+](=O)[O-])o1,106%
23,COC(=O)c1nc(=S)[nH]c(C(=O)OC)c1C(=O)c1ccc2ccccc2c1,101%
24,COc1cc(NS(C)(=O)=O)ccc1Nc1c2ccccc2nc2ccccc12,32.5% [2.5 µM]
25,S=C(NCCNC(=S)[S][Sn]([c]1ccccc1)([c]1ccccc1)[c]1ccccc1)[S][Sn]([c]1ccccc1)([c]1ccccc1)[c]1ccccc1,-100% (active)
26,CN(C)C(=O)SC1=C(c2c(Cl)cccc2Cl)C(=O)c2ccccc21,110%
27,Cc1ccc2nc(-[n+]3cc4ccccc4cc3C)ccc2c1,38.3%
28,O=C(O)C1C2CC3C(OC(=O)C31)C2Br (stereo not drawn),95.8% and 105%
